Bioassay records: PubChem BioAssay, several laboratories
An excerpt weighted towards active compounds, which were near 5.6% of everything screened.
ALR inh: blocks human ALR sulfhydryl oxidase activity | purified ALR, DTT oxidation, H2O2 HRP-luminol luminescence | inhibition, % (test concentration not listed) | actives 3.8% (n = 290,000);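 active = mean replicate inhibition above about 79%, with every replicate also reaching it, limit read from the data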
Target sequence (P55789 whole entry, looked up): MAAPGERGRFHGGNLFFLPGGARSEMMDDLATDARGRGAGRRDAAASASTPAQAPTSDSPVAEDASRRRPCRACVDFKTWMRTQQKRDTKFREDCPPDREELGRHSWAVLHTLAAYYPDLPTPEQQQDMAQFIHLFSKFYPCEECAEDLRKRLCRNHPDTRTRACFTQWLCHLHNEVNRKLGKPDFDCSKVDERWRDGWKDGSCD
PHOSPHO1 inh: PHOSPHO1 (human) inhibition; actives 1.1% (n = 290,000); Q8TCT1; inhibition, % at 13.3 µM; recombinant PHOSPHO1, absorbance phosphatase assay; AID 1565; in the data active = inhibition above about 60%
Target sequence (Q8TCT1 whole entry, looked up): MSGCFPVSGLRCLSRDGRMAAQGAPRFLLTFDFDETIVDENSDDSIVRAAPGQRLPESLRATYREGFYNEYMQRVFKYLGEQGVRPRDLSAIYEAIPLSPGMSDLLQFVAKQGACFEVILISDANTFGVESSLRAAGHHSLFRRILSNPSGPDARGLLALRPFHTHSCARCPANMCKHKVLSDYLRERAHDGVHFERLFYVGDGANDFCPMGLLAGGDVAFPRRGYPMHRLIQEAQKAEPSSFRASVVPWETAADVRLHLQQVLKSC
PfGluPho inh: PfG6PD (Plasmodium falciparum) enzyme inhibition; PfGluPho enzyme, NADPH resazurin-diaphorase fluorescence; inhibition, % at 20 µM; actives 0.78% (n = 350,000); AID 504690;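 active = inhibition reaching at least a set limit at 20 µM in the primary screen, cut at about 59% in these data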
H9c2 protect: protects H9c2 cardiomyocytes from peroxide injury; AID 588492; actives 0.63% (n = 360,000); protection from H2O2 cell death, % at 20 µM; H2O2 injury protection, ATPLite, 2 h;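 active = compounds giving at least 50% protection of heart cells from peroxide-induced death in the single-dose screen, raw or plate-pattern-corrected value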
PfM18AAP inh-1: PfM18AAP enzyme inhibition | recombinant PfM18AAP, H-Glu-NHMec fluorogenic cleavage | actives 1.2% (n = 290,000) | inhibition, % at 7.35 µM;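 active = inhibition above the campaign mean inhibition over all tested compounds plus 3 SD, cut at about 28% in these data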
PfM18AAP inh-2: confirmation of Plasmodium falciparum M18 aspartyl aminopeptidase inhibitors; shares compounds with PfM18AAP inh-1; recombinant PfM18AAP, H-Glu-NHMec fluorogenic cleavage; inhibition, % at 7.35 µM; actives 28% (n = 2,400); AID 2170;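 active = mean inhibition over replicate wells above the hit cutoff set for the earlier primary screen, cut at about 29% in these data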
CTSL1 confirm: Cathepsin L (human) inhibition, confirmation; shares compounds with PfM18AAP inh-1; purified cathepsin L1, Z-Leu-Arg-MCA fluorescence; inhibition, % at 5.96 µM; 2,400 tested, under 10 active; AID 2178;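 active = average inhibition across replicates above the hit cutoff set in the earlier primary screen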
Of the large screens only hits and unclear results are named; the others gave an inactive call (follow-up assays come after a bar, where shown).

COc1ccc(N2CCN(C(=O)CN(Cc3ccc(Cl)cc3)S(C)(=O)=O)CC2)cc1	none
COC(=O)N1C(=O)[C@@](c2ccccc2)(C2CCCC2)N1C(=O)OC	none (no result: ALR inh)
C=CCn1c(-c2cccc(OC)c2OC)n[nH]c1=S	none
O=c1nc2s/c(=C\c3ccco3)c(=O)n2nc1Cc1ccc(F)cc1	none
Cc1cccc(NC(=S)Nn2cnnc2)c1C	PfM18AAP inh-1 71.6 | PfM18AAP inh-2 68.9 | CTSL1 confirm inactive
COc1ccc(C(=O)NCc2nnc(SCC(=O)Nc3nnc(C)s3)o2)cc1	ALR inh 99.2, PfM18AAP inh-1 35.0 | PfM18AAP inh-2 inactive | CTSL1 confirm inactive
N#Cc1c2n(c(=S)n(-c3ccccc3[N+](=O)[O-])c1=O)CCCCC2	PfM18AAP inh-1 35 | PfM18AAP inh-2 inactive | CTSL1 confirm inactive
Cc1c(Cc2ccccc2)c(=O)oc2c(O)c(O)ccc12	PfM18AAP inh-1 47.0 (no result: ALR inh) | PfM18AAP inh-2 inactive | CTSL1 confirm inactive
COc1ccccc1NC(=O)c1cc(C(=O)Nc2ccccc2OC)n(C)n1	none (no result: PHOSPHO1 inh, PfM18AAP inh-1)
CC(C)(C)c1ccc(CC(=O)N2CCC2(C)C(=O)Nc2cnc3ccccc3c2)cc1 (stereo not given)	none (no result: ALR inh, PHOSPHO1 inh, PfGluPho inh, PfM18AAP inh-1)
COC(=O)c1ccc(NC(=S)NC2CCCCC2)cc1	none
COc1cc(OC)cc(-c2nc(-c3ccccc3OC)no2)c1	none (no result: ALR inh)
CC1CC(C)CN(C(=O)c2cc(S(=O)(=O)N3CCCCC3)ccc2Cl)C1 (stereo not given)	none (no result: PHOSPHO1 inh, PfM18AAP inh-1)
O=C(c1ccc(Cl)cc1Cl)C1(n2cncn2)Oc2ccccc2C1O (stereo not given)	PfM18AAP inh-1 36 (no result: ALR inh) | PfM18AAP inh-2 inactive | CTSL1 confirm inactive
COc1ccc(Cl)cc1Nc1nc(-c2sc(NC(=O)c3ccco3)nc2C)cs1	none
C/C(=N\Nc1ncc(Cl)cc1Cl)c1ccc(N2CCOCC2)cc1	PfM18AAP inh-1 52 | PfM18AAP inh-2 inactive | CTSL1 confirm inactive
CCc1ccccc1NC(=S)Nn1cnnc1	PHOSPHO1 inh 61.0, PfM18AAP inh-1 76.4 (no result: PfGluPho inh) | PfM18AAP inh-2 69.9 | CTSL1 confirm inactive
O=C(CC(c1ccccc1)C1CCCCC1=O)c1ccccc1 (stereo not given)	none (no result: ALR inh, PHOSPHO1 inh, PfM18AAP inh-1)
CC(=O)N(CC#CCN(C(C)=O)c1ccccc1)c1ccccc1	none (no result: ALR inh, PHOSPHO1 inh, PfM18AAP inh-1)
Cc1ccccc1NC(=S)Nn1cnnc1	PfM18AAP inh-1 72.8 | PfM18AAP inh-2 52.1 | CTSL1 confirm inactive
Cc1ncc(CO)c(/C=N/NC(=O)c2cc(O)c(O)c(O)c2)c1O	PfM18AAP inh-1 57.5 (no result: ALR inh, PfGluPho inh, H9c2 protect) | PfM18AAP inh-2 35.9 | CTSL1 confirm inactive
Fc1ccccc1NC(=S)Nn1cnnc1	PfM18AAP inh-1 75.2 | PfM18AAP inh-2 54.5 | CTSL1 confirm inactive
Cc1ccc(C(=O)NC(=S)NNS(=O)(=O)c2ccc(C)cc2)cc1	ALR inh 97.2, PfM18AAP inh-1 40.0 | PfM18AAP inh-2 inactive | CTSL1 confirm inactive
Cc1cc(=O)oc2c(C)c(OCC(=O)NCCCN3CCOCC3)ccc12	none
C=CCN=c1scc(C)n1/N=C/c1ccc(O)c(O)c1	ALR inh 98.8, H9c2 protect 65.2, PfM18AAP inh-1 57.3 | PfM18AAP inh-2 40.3 | CTSL1 confirm inactive
O=C(c1ccc([N+](=O)[O-])cc1)N1CCN=C1SCc1ccccc1	none (no result: ALR inh)
CCOC(=O)c1c(-c2ccc(C)o2)csc1NC(=O)CSc1ncn[nH]1	PfM18AAP inh-1 61 | PfM18AAP inh-2 inactive | CTSL1 confirm inactive
C[C@@H]1ON(C)[C@H]2C[C@H]3c4[nH]c5ccccc5c4CCN3C(=O)[C@@H]12	none (no result: ALR inh, PHOSPHO1 inh, PfM18AAP inh-1)
CN(C)c1nc(N)nc2c1ncn2C1OC(CO)CC1O (stereo not given)	none (no result: ALR inh, PHOSPHO1 inh, PfGluPho inh, PfM18AAP inh-1)
O=c1c2c([N+](=O)[O-])cc([N+](=O)[O-])cc2sn1Cc1ccccc1	PfGluPho inh 123.6, PfM18AAP inh-1 79.0 | PfM18AAP inh-2 71.7 | CTSL1 confirm inactive
O=C(N/N=C/c1ccccn1)c1ccc(Cl)cc1	none
Cc1ccc2c([N+](=O)[O-])cccc2n1	none
O=C(CSC1=NCCN1)C1COc2ccccc2O1 (stereo not given)	ALR inh 92.9, PfM18AAP inh-1 41.8 | PfM18AAP inh-2 inactive | CTSL1 confirm inactive
NS(=O)(=O)c1ccc(NC(=S)NC2CCCCC2)cc1	PfM18AAP inh-1 43 | PfM18AAP inh-2 inactive | CTSL1 confirm inactive
O=C(NNc1ccc([N+](=O)[O-])cc1)c1ccccc1Cl	PfM18AAP inh-1 50 | PfM18AAP inh-2 inactive | CTSL1 confirm inactive
